Experimental data from PubChem BioAssay (Tox21).
Inconclusive results are not listed. Activity calls are given as the source filed them. Unless noted, calls come from the whole dose curve.

What was measured:
[1] = Nuclear factor erythroid 2-related factor 2/antioxidant responsive element (Nrf2/ARE) small molecule agonists: qHTS cell viability counter screen in human keratinocytes (AID 1919968; active = well fitted curve in the direction sought with a large enough effect in the repeat runs; an effect the other way counts as inactive or inconclusive; note: nearly all actives have a fitted effect of over 55% in size)
How it was run: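 Parallel cytotoxicity read: KeratinoSens HaCaT cells, compound treatment 23 h, viability by CellTiter-Fluor fluorescence 1 h post-reagent.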

[2] = Nuclear factor erythroid 2-related factor 2/antioxidant responsive element (Nrf2/ARE) small molecule agonists: luciferase reporter gene qHTS assay in human keratinocytes (AID 1919969); note: nearly all actives have a fitted effect of over 35% in size; note: potency is the fitted concentration of half-maximal effect
[3] = target: Gonadotropin-releasing hormone receptor (Homo sapiens) (UniProt P30968); test: Human gonadotropin-releasing hormone receptor (GnRHR) small molecule agonists, calcium flux assay in GnRHR-HEK293 cells (AID 1920063); note: nearly all actives have a fitted effect of over 35% in size
How it was run: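 Calcium flux, agonist mode, human GnRHR stably integrated in HEK293; dye 1 h at 37 C before compound; Ex/Em=480/540 kinetic read, 3 min; 15 concentrations, triplicate.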

[4] = target: KiSS-1 receptor (Homo sapiens) (UniProt Q969F8); test: Human kisspeptin (KISS1R) small molecule agonists, calcium flux assay in KISS1R-HEK293 cells (AID 1920064; active = well fitted curve in the direction sought with a large enough effect in the repeat runs; an effect the other way counts as inactive or inconclusive)
How it was run: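 Triplicate 15-concentration series were applied to dye-loaded human KISS1R HEK293 cells, and agonist-evoked calcium fluorescence was captured for 3 min.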

[5] = G protein-coupled receptor (GPCR) small molecule agonists, calcium flux assay: HEK293 wild type cell line counter screen (AID 1920065)
How it was run: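 Non-specific calcium responders were flagged by adding DMSO-dissolved compounds to dye-loaded cells and reading 480/540 nm fluorescence each second for 3 min; ATP served as positive control.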

[6] = p53 small molecule agonists, cell-based qHTS assay with human liver microsomes (AID 1963577);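 note: p53 response element beta-lactamase reporter cells with liver microsomes plus NADPH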
How it was run: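 Metabolically competent format: test substances, human liver microsomes and NADPH (both 0.5 mg/mL final) incubated with p53RE-bla cells 16 h at 37 C. Beta-lactamase reporter signal then quantified by fluorescence.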

[7] = p53 small molecule agonists, cell-based qHTS assay with rat liver microsomes (AID 1963578)
How it was run: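 Each plate received p53RE-bla cells, then compound, then rat liver microsomes and NADPH (both 0.5 mg/mL final). Plates were held 16 h at 37 C, and beta-lactamase activity was detected with LiveBLAzer over 2 h.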

[8] = p53 small molecule agonists, cell-based qHTS assay with human liver microsomes: qHTS cell viability counter screen (AID 1963579); note: nearly all actives have a fitted effect of over 45% in size
How it was run: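 Tox21 library compounds, delivered from DMSO stocks, were tested on p53RE-bla cells together with 0.5 mg/mL human liver microsomes and 0.5 mg/mL NADPH (final) over 16 h at 37 C; CellTiter-Glo luminescence served as the cytotoxicity measure.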

[9] = p53 small molecule agonists, cell-based qHTS assay with rat liver microsomes: qHTS cell viability counter screen (AID 1963580); note: nearly all actives have a fitted effect of over 45% in size
How it was run: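 Cytotoxicity counter screen: intracellular ATP read by CellTiter-Glo luminescence in the p53 reporter wells. HCT-116 p53RE-bla cells were treated for 16 h at 37 C alongside rat liver microsomes and NADPH, each 0.5 mg/mL final.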

[10] = p53 small molecule agonists, cell-based qHTS assay: qHTS cell viability counter screen (AID 1963581); note: nearly all actives have a fitted effect of over 45% in size
How it was run: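 Multiplexed with the reporter read, a CellTiter-Glo step (30 min, room temperature) gauges ATP-based viability of HCT-116 p53RE-bla cells after 16 h compound incubation at 37 C.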

[11] = p53 small molecule agonists, cell-based qHTS assay (AID 1963582; active = well fitted activation curve with a large enough effect in the signal ratio in the repeat runs, not every such curve was filed as active; the % refers to the signal ratio)
How it was run: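 Beta-lactamase reporter cells (p53RE-bla) treated with compounds for 16 h at 37 C; FRET substrate, 2 h, room temperature; fluorescence intensity.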

[12] = target: 5-hydroxytryptamine receptor 2A (Homo sapiens) (UniProt P28223); test: 5-hydroxytryptamine receptor 2A (HTR2A) small molecule antagonists, cell-based qHTS assay (AID 1963586); note: nearly all actives have a fitted effect of over 45% in size
How it was run: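 CHO cells stably expressing human HTR2A were plated for 18 h at 37 C, then loaded with calcium dye for 1 h. Compounds were preincubated 5 min at room temperature before DOI (4 nM solution) was added. Kinetic fluorescence was read for 3 min.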

[13] = target: 5-hydroxytryptamine receptor 2A (Homo sapiens) (UniProt P28223); test: 5-hydroxytryptamine receptor 2A (HTR2A) small molecule agonists, cell-based qHTS assay (AID 1963587); note: nearly all actives have a fitted effect of over 30% in size
How it was run: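 Kinetic calcium-flux fluorescence (2 min, 1 sec intervals) after compound addition in agonist mode. HTR2A-CHO cells were cultured 18 h, then dye-loaded 1 h at 37 C.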

[14] = target: Muscarinic acetylcholine receptor M1 (Homo sapiens) (UniProt P11229); test: Cholinergic receptor muscarinic 1 (CHRM1) small molecule antagonists, cell-based qHTS assay (AID 1963588); note: nearly all actives have a fitted effect of over 40% in size
How it was run: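 Compounds were tested at 15 concentrations in three independent runs. Dye-loaded CHRM1-CHO cells were exposed 5 min at room temperature before stimulation by acetylcholine added at 50nM. Intracellular calcium was read kinetically on FDSS for 3 min.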

[15] = target: Muscarinic acetylcholine receptor M1 (Homo sapiens) (UniProt P11229); test: Cholinergic receptor muscarinic 1 (CHRM1) small molecule agonists, cell-based qHTS assay (AID 1963589); note: nearly all actives have a fitted effect of over 35% in size
How it was run: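 qHTS, 15-point titration, 3 independent runs: compounds pin-transferred onto dye-loaded CHRM1-CHO cells (human M1), calcium fluorescence followed every second to detect agonism.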

[16] = cAMP Responsive Elements (CRE) small molecule agonists, cell-based qHTS assay (AID 1963590)
How it was run: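 Quantitative HTS for CRE agonists: HEK 293T CRE-bla cells, overnight plating, 3 h compound incubation at 37 C/5% CO2, then 2 h room-temperature LiveBLAzer B/G FRET substrate loading.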

[17] = cAMP Responsive Elements (CRE) small molecule antagonists, cell-based qHTS assay (AID 1963591; active = well fitted inhibition curve with a large enough effect in the signal ratio in the repeat runs, not every such curve was filed as active; the % refers to the signal ratio)
How it was run: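 Fluorescence intensity from cleaved LiveBLAzer B/G substrate (2 h, room temperature) quantified CRE-bla activity in HEK 293T cells exposed 3 h to compound with 0.25 uM final NKH477.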

[18] = target: Beta-2 adrenergic receptor (Homo sapiens) (UniProt P07550); test: Adrenergic beta2 receptor (ADRB2) small molecule antagonists, cell-based qHTS assay (AID 1963592); note: series mostly up to about 92 µM; nearly all actives have a fitted effect of over 50% in size
How it was run: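 Assay format: CHO-ADRB2 cells, 18-20hr seeding at 37C/5% CO2, then compound plus 1nM isoproterenol agonist mix for 0.5hr RT. Homogeneous time-resolved fluorescence cAMP detection after 1hr, expressed as 665/615 nm ratio.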

[19] = target: D(2) dopamine receptor (Homo sapiens) (UniProt P14416); test: Dopamine D2 receptor (DRD2) small molecule antagonists, cell-based qHTS assay (AID 1963595; active = well fitted inhibition curve with a large enough effect in the signal ratio in the repeat runs, with a control signal flat; the % refers to the signal ratio)
How it was run: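 DRD2-HEK293; 0.1 mM Ro20-1724; cpd 10 min RT; NKH477 200 nM + quinpirole 12 nM, 30 min RT; HTRF cAMP (cAMP-d2/anti-cAMP cryptate), 665/620 nm ratio after 1 h.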

[20] = target: D(2) dopamine receptor (Homo sapiens) (UniProt P14416); test: Dopamine D2 receptor (DRD2) small molecule agonists, cell-based qHTS assay (AID 1963594); note: nearly all actives have a fitted effect of over 35% in size
How it was run: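 cAMP accumulation in DRD2-HEK293 cells measured by HTRF after 1 h detection; compounds added 10 min before NKH477 (200nM […]) forskolin-analogue stimulation, 30 min at room temperature, with Ro20-1724 present at 0.1 mM final.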
% is set by controls: 0 for no effect and ±100 for the full control effect.

Beta-2 adrenergic receptor (Homo sapiens), sequence (P07550 whole entry, looked up): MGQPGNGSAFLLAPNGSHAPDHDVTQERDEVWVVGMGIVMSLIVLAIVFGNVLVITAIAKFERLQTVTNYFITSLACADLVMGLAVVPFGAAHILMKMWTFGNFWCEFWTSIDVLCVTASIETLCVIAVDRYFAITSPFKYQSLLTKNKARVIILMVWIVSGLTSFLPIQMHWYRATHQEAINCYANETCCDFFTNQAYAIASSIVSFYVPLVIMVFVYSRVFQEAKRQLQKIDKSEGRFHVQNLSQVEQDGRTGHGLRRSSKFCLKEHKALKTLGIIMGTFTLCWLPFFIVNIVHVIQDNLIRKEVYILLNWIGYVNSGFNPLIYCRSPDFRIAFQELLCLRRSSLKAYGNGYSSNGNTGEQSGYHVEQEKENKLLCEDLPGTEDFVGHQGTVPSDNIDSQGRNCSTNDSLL
D(2) dopamine receptor (Homo sapiens), sequence (P14416 whole entry, looked up): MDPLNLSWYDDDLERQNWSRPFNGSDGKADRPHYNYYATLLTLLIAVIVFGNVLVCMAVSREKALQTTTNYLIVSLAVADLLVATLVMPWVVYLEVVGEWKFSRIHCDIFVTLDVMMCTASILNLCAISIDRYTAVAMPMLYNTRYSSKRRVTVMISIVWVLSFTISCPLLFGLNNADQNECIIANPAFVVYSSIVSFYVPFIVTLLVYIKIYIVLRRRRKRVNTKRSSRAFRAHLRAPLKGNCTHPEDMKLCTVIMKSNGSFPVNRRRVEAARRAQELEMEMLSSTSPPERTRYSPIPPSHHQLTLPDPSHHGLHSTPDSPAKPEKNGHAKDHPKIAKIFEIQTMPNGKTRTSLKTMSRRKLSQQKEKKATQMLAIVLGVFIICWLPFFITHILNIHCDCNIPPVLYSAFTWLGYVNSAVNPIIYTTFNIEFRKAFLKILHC
5-hydroxytryptamine receptor 2A (Homo sapiens), sequence (P28223 whole entry, looked up): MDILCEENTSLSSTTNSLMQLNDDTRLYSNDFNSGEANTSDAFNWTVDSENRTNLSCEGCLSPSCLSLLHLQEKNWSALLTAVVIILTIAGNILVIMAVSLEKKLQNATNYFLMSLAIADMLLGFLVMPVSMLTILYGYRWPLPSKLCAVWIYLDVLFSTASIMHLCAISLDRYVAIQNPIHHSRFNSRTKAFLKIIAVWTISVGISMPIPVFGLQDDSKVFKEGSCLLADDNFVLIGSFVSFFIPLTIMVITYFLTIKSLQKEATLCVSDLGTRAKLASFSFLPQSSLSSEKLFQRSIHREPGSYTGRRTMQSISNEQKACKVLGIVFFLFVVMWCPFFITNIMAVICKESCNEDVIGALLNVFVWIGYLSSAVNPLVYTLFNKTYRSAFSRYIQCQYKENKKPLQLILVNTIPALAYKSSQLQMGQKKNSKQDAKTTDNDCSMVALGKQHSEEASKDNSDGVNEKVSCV
Gonadotropin-releasing hormone receptor (Homo sapiens), sequence (P30968 whole entry, looked up): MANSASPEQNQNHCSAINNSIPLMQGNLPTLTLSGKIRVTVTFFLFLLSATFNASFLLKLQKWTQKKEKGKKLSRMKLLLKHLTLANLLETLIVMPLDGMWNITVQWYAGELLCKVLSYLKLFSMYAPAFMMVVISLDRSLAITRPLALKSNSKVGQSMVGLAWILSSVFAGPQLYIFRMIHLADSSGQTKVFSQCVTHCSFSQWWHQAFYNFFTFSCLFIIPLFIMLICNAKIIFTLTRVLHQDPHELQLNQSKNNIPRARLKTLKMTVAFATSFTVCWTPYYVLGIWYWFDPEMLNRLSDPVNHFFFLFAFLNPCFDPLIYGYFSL
Muscarinic acetylcholine receptor M1 (Homo sapiens), sequence (P11229 whole entry, looked up): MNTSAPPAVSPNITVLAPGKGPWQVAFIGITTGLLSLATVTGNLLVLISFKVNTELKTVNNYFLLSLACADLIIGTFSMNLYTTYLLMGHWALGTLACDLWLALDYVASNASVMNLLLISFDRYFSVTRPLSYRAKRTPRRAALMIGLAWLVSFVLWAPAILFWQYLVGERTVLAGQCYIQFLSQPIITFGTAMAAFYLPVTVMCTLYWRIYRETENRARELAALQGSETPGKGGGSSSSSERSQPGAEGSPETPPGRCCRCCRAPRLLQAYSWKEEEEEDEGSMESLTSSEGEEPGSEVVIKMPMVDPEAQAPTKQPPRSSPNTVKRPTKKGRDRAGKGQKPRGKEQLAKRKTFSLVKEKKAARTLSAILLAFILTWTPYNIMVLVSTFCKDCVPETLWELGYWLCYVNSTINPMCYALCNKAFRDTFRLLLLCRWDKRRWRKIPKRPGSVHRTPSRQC
KiSS-1 receptor (Homo sapiens), sequence (Q969F8 whole entry, looked up): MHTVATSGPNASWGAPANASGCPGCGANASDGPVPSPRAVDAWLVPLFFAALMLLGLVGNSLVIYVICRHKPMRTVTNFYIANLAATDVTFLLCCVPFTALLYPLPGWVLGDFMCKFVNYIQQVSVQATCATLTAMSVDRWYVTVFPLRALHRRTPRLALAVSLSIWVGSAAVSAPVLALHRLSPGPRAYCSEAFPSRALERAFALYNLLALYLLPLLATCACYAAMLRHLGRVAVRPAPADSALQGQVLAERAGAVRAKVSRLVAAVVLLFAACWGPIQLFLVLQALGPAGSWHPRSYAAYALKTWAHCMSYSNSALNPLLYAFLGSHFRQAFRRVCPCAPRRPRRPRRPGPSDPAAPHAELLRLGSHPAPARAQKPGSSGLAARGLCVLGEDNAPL

CCOC(=O)c1cc(=O)c2c(OCC(COc3cccc4oc(C(=O)OCC)cc(=O)c34)OC(=O)[C@@H](N)CCCCN)cccc2o1
inactive: Potency [1] | Potency [2] | Potency [3] | Potency [4] | Potency [5] | Potency [6] | Potency [7] | Potency [8] | Potency [9] | Potency [10] | Potency [11] | Potency [12] | Potency [13] | Potency [14] | Potency [15] | Potency [16] | Potency [17] | Potency [18] | Potency [19]

CCCCCCc1ccc(-c2ccc(C#N)cc2)cc1
active: Potency [2] 13.4 µM
inactive: Potency [1] | Potency [3] | Potency [4] | Potency [5] | Potency [6] | Potency [7] | Potency [8] | Potency [9] | Potency [10] | Potency [11] | Potency [12] | Potency [13] | Potency [14] | Potency [15] | Potency [16] | Potency [17] | Potency [18] | Potency [20] | Potency [19]

COc1cc(C(=S)N2CCOCC2)cc(OC)c1OC
inactive: Potency [1] | Potency [2] | Potency [3] | Potency [4] | Potency [5] | Potency [6] | Potency [7] | Potency [8] | Potency [9] | Potency [10] | Potency [11] | Potency [12] | Potency [13] | Potency [14] | Potency [15] | Potency [16] | Potency [17] | Potency [18] | Potency [20] | Potency [19]

CCO[Si](C)(C)OCC
inactive: Potency [1] | Potency [2] | Potency [3] | Potency [4] | Potency [5] | Potency [6] | Potency [7] | Potency [8] | Potency [9] | Potency [10] | Potency [11] | Potency [12] | Potency [13] | Potency [14] | Potency [15] | Potency [16] | Potency [17] | Potency [18] | Potency [20] | Potency [19]

C=Cc1ccccn1
inactive: Potency [1] | Potency [2] | Potency [3] | Potency [4] | Potency [5] | Potency [6] | Potency [7] | Potency [8] | Potency [9] | Potency [10] | Potency [11] | Potency [12] | Potency [13] | Potency [14] | Potency [15] | Potency [16] | Potency [17] | Potency [18] | Potency [20] | Potency [19]

c1ccc2nccnc2c1
inactive: Potency [1] | Potency [2] | Potency [3] | Potency [4] | Potency [5] | Potency [6] | Potency [7] | Potency [8] | Potency [9] | Potency [10] | Potency [11] | Potency [12] | Potency [13] | Potency [14] | Potency [15] | Potency [16] | Potency [17] | Potency [18] | Potency [19]

CCCOCCOCCO
inactive: Potency [1] | Potency [2] | Potency [3] | Potency [4] | Potency [5] | Potency [6] | Potency [7] | Potency [8] | Potency [9] | Potency [10] | Potency [11] | Potency [12] | Potency [13] | Potency [14] | Potency [15] | Potency [16] | Potency [17] | Potency [18] | Potency [20] | Potency [19]

O=C(O)CN(CCCN(CC(=O)O)CC(=O)O)CC(=O)O
inactive: activity change, negative = cytotoxicity [1] -0.241% [at 19 µM] | activity, positive = activation [2] -12.6% [at 19 µM] | activity change [3] 14.7% [at 11.8 µM, hits give high values] | activation [4] -0.261% [at 15.8 µM] | activation [5] 9.2% [at 11.8 µM] | activation [6] -11.5% [at 13.5 µM] | activation [7] -0.0734% [at 13.6 µM] | activity change, negative = cytotoxicity [8] 10.7% [at 13.5 µM] | activity change, negative = cytotoxicity [9] 9.92% [at 13.5 µM] | activity change, negative = cytotoxicity [10] 11.6% [at 13.5 µM] | activation [11] 5.83% [at 13.5 µM] | activity, negative = inhibition [12] 19% [at 12.7 µM] | activation [13] 8.84% [at 15.9 µM] | activity, negative = inhibition [14] -1.12% [at 12.6 µM] | activation [15] 5.74% [at 15.8 µM] | activation [16] 1.21% [at 19 µM] | activity change, negative = inhibition [17] 19.1% [at 18.9 µM] | activity change, negative = inhibition [18] 0.405% [at 19 µM] | activation [20] -4.48% [at 19 µM] | activity change, negative = inhibition [19] 6.03% [at 18.9 µM]
